From PubChem BioAssay (NCI)
About 83,000 compounds went through this panel and 20% of them were active in at least one assay; those are over-represented in the sample as a whole.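 Method: cells in 96-well plates; compound added at one concentration; 48 h incubation; percent growth measured; values under 10 scored active.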 A number with no mark means an inactive call. The source made the active and inactive calls.

test system: HL-60(TB) leukemia; assay: NCI-60 one-dose screen, 48 h (100 = growth as untreated, 0 = no growth, -100 = all killed); details: 10 µM unless noted

Question: Which growth does the source give for CCOC(=O)Cc1cc(Br)c(OCc2ccccc2)c(Br)c1 here?
Answer: 71.7%

Question: With COc1ccc(CN(c2ccc(C)cc2)C2OC(=O)c3ccccc32)cc1OC (stereo unspecified) as the molecule, how does the growth read?
Answer: 96.9%

Question: With C=C(C)[C@@H]1CC[C@]2(C(=O)O)CC[C@]3(C)[C@H](CC[C@@H]4[C@@]5(C)CCC(NC(=O)c6cccc(OC(C)=O)c6OC(C)=O)C(C)(C)[C@@H]5CC[C@]43C)[C@@H]12 (stereo partly specified) as the molecule, how does the growth read?
Answer: -13.1% (active)

Question: Which growth does the source give for CN(C)c1ccc(C(=O)c2ccc(N(C)C)c(N)c2)cc1N here?
Answer: 7.38% (active)

Question: O=c1[nH][n+](-c2ccc(Br)cc2)no1 was tested. Which growth did it give?
Answer: 20.2%

Question: With O=C1/C(=C\c2ccc(Cl)cc2)CN(C(=O)c2ccccc2)C/C1=C\c1ccc(Cl)cc1 as the molecule, how does the growth read?
Answer: 58%

Question: How did the growth turn out when COc1ccc(-c2ccc(-c3ccc(C(=N)N)nc3)s2)cc1Cl was run?
Answer: -48.7% (active)

Question: O=c1[nH]c(SCc2ccccc2)nc2nc(Nc3ccc(NC(=S)Nc4ccccc4)cc3)nc(-c3ccc(O)cc3O)c12 was tested. Which growth did it give?
Answer: 117%

Question: Which growth does the source give for Cc1cc(C(=O)Nc2cc(Nc3ncccc3-c3ncnc4nc[nH]c34)ccc2F)cc(C(F)(F)F)c1 here?
Answer: 25.1%

Question: For Oc1cccc2ccc(N/N=C/c3cc(CN4CCCCC4)c(O)c4ncccc34)nc12, which growth is on record?
Answer: -12.1% (active)

Question: How did the growth turn out when Nc1ccc(Sc2ccc([N+](=O)[O-])c3nonc23)cc1 was run?
Answer: 42.8%

Question: O=C1OC(c2ccc(Cl)c(Cl)c2)=C/C1=C/c1cccc([N+](=O)[O-])c1 was tested. Which growth did it give?
Answer: 103%

Question: How did the growth turn out when Cc1nc2oc3ccccc3c(=O)c2cc1C(=O)NCc1ccccc1 was run?
Answer: 69.5%

Question: How did the growth turn out when O=C(O)CCCCCNC(=O)OCc1ccccc1 was run?
Answer: 103%

Question: Which growth does the source give for O=C1/C(=C\c2cccn2Cc2ccc(F)cc2)c2ccccc2N1c1c(Cl)cccc1Cl here?
Answer: 96.5%

Question: With CCOC(=O)NNc1nncc2ccccc12 as the molecule, how does the growth read?
Answer: 103%

Question: C=C1C(=O)O[C@H]2[C@H]1CC/C(Cn1cc(CNC(=O)/C=C/c3c[nH]c4ccccc34)nn1)=C\CC[C@@]1(C)O[C@@H]21 was tested. Which growth did it give?
Answer: 29.9%

Question: Which growth does the source give for CC1=CC(=NN=c2cc(C)n([O-])c(C)c2)C=C(C)[N+]1=O here?
Answer: 37.6%

Question: Which growth does the source give for O=c1c2sc3ncc(Br)cc3c2ncn1-c1cccc(Cl)c1 here?
Answer: 84.5%

Question: How did the growth turn out when Cc1cc2c3ccc(C)[n+](C)c3ccc2n1C was run?
Answer: -5.59% (active)

Question: With COc1ccc(F)c(F)c1C(=O)c1cnc(NC2CCN(S(C)(=O)=O)CC2)nc1N as the molecule, how does the growth read?
Answer: -32.2% (active)

Question: CCCCSc1ccc2nc(-c3ccc(OCCCN=C(N)N)cc3)cn2c1 was tested. Which growth did it give?
Answer: 41.1%

Question: How did the growth turn out when [O-]c1c[n+](-c2ccc(Cl)cc2)no1 was run?
Answer: 89.4%

Question: How did the growth turn out when Nc1ccc(N=Nc2ccc(S(=O)(=O)O)cc2)c2ccccc12 was run?
Answer: 62.8%

Question: O=C1CC2C=CCN2C=C1NC(=O)c1ccccc1 (stereo unspecified) was tested. Which growth did it give?
Answer: 100%

Question: For O=S(=O)(O)c1cnccn1, which growth is on record?
Answer: 95.3%
